Results as given in the supplement of paper PMC12350171.
Where a name gives a salt, the structure may show the parent alone.

System: S. enterica typhimurium WT
Test: growth AUC normalised to DMSO control (median) (fraction of control); higher = less growth inhibition, active = hit call of the paper
Settings: 20 µM;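 active = normalised median growth AUC below 0.1 of DMSO control; inactive = AUC 0.1 or higher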
Procedure, shortened: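 Each strain went through two overnight passages under anaerobic conditions before growth in mGAM in 96-well plates, starting at OD578 0.01, with each compound from the approved-drug library at 20 μM and 1% DMSO. Inside an anaerobic incubator, OD578 was recorded every hour for 24 h. Growth curves were cut off at entry into stationary phase, and the area under the curve was calculated by the trapezoidal rule and normalised to vehicle wells on the same plate. Reported values are medians of three biological replicates.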
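Note: active when median AUC fell below 0.1.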

| Structure (SMILES) | growth AUC normalised to DMSO control |
| --- | --- |
| C[C@]12CC[C@@H]3c4ccc(OC(=O)N(CCCl)CCCl)cc4CC[C@H]3[C@@H]1CC[C@@H]2O [Estramustine] | 1 (inactive) |
| O=C(O[C@H]1C[N+]2(CCCOc3ccccc3)CCC1CC2)C(O)(c1cccs1)c1cccs1 [Aclidinium bromide] | 1.01 (inactive) |
| COc1ccc(Cc2nccc3cc(OC)c(OC)cc23)cc1OC [Papaverine hydrochloride] | 1.01 (inactive) |
| Nc1ccncc1 [Dalfampridine] | 1.02 (inactive) |
| CN[C@@H]1C[C@@H](c2ccc(Cl)c(Cl)c2)c2ccccc21 [Indatraline hydrochloride] | 0.996 (inactive) |
| NC(=O)CN1CC(O)CC1=O (stereo not drawn) [Oxiracetam] | 1 (inactive) |
| CN1C(=O)COc2c(C(=O)NC3CN4CCC3CC4)cc(Cl)cc21 (stereo not drawn) [Azasetron hydrochloride] | 1.01 (inactive) |
| C[C@]12CC[C@H](O)CC1=CC[C@@H]1[C@@H]2CC[C@]2(C)C(=O)CC[C@@H]12 [Prasterone] | 1.01 (inactive) |
| CC(C)C[C@H]1C(=O)N2CCC[C@H]2[C@]2(O)O[C@](NC(=O)[C@@H]3C=C4c5cccc6[nH]c(Br)c(c56)C[C@H]4N(C)C3)(C(C)C)C(=O)N12 [Bromocryptine mesylate] | 1.02 (inactive) |
| C=CCN1CC[C@]23c4c5ccc(O)c4O[C@H]2C(=O)CC[C@@]3(O)[C@H]1C5 [Naloxone hydrochloride] | 1.01 (inactive) |
| C=CC[C@]1(O)CC[C@H]2[C@@H]3CCC4=CCCC[C@@H]4[C@H]3CC[C@@]21C [Allylestrenol] | 1.02 (inactive) |
| C=C1C[C@@H]2[C@H](CC[C@]3(C)C(=O)CC[C@@H]23)[C@@]2(C)C=CC(=O)C=C12 [Exemestane] | 0.996 (inactive) |
| C[C@]12C/C(=C/O)C(=O)C[C@@H]1CC[C@@H]1[C@@H]2CC[C@@]2(C)[C@H]1CC[C@]2(C)O [Oxymetholone] | 1.01 (inactive) |
| CCC(=O)O[C@H]1CC[C@H]2[C@@H]3CCC4=CC(=O)CC[C@]4(C)[C@H]3CC[C@]12C [Testosterone propionate] | 1.02 (inactive) |
| CC(N)C(O)c1ccccc1 (stereo not drawn) [Phenylpropanolamine hydrochloride] | 1.01 (inactive) |
| Cc1cccc(C)c1NC(=O)CN1CCCC1=O [Nefiracetam] | 1 (inactive) |
| C[C@]12COC(=O)C[C@@H]1CC[C@@H]1[C@@H]2CC[C@@]2(C)[C@H]1CC[C@]2(C)O [Oxandrolone] | 1.01 (inactive) |
| CCC1(C2=NCCN2)Cc2ccccc2O1 (stereo not drawn) [Efaroxan hydrochloride] | 0.997 (inactive) |
| CCC(COC(=O)c1cc(OC)c(OC)c(OC)c1)(c1ccccc1)N(C)C (stereo not drawn) [Trimebutine] | 1 (inactive) |
| COC[C@@H](NC(C)=O)C(=O)NCc1ccccc1 [Lacosamide] | 0.987 (inactive) |
| CCCCCC[C@H]1C(=O)O[C@H](C)[C@H](NC(=O)c2cccc(NC=O)c2O)C(=O)O[C@@H](C)[C@@H]1OC(=O)CC(C)C [Antimycin A] | 1.01 (inactive) |
| C[C@]12CCC(=O)C=C1CC[C@@H]1[C@@H]2C(=O)C[C@]2(C)C(=O)CC[C@@H]12 [Adrenosterone] | 1.01 (inactive) |
| N#Cc1nn(-c2c(Cl)cc(C(F)(F)F)cc2Cl)c(N)c1[S+]([O-])C(F)(F)F (stereo not drawn) [Fipronil] | 1.01 (inactive) |
| NC(=O)OCCCc1ccccc1 [Phenprobamate] | 0.989 (inactive) |
| CC[C@@H](C(=O)[C@@H](C)[C@@H](O)[C@H](C)[C@@H]1O[C@@H]([C@@H](CC)C(=O)O)CC[C@@H]1C)[C@H]1O[C@]2(C=C[C@@H](O)[C@]3(CC[C@@](C)([C@H]4CC[C@](O)(CC)[C@H](C)O4)O3)O2)[C@H](C)C[C@@H]1C [Salinomycin sodium] | 1.01 (inactive) |
| CCN(C)C(=O)Oc1cccc([C@H](C)N(C)C)c1 [Rivastigmine] | 1.01 (inactive) |
| Nc1nc(N)nc(NC2CC2)n1 [Cyromazine] | 1 (inactive) |
| C#C[C@]1(O)C=C[C@H]2[C@@H]3CCC4=CC(=O)CC[C@@H]4[C@H]3CC[C@@]21CC [Gestodene] | 0.997 (inactive) |
